Laboratory results: PubChem BioAssay AID1159524 (National Center for Advancing Translational Sciences (NCATS), 2015)
About 5,100 (1.2%) of roughly 410,000 compounds were called active. About 8% were inconclusive and are not listed. Calls follow the shape of the full dose curve; tested in HEK293T cells. Shown is part of a subset that was picked to be rich in actives. Entries that show only a call come without a potency.

Assay: High Throughput Screening for Foot and Mouth Disease Virus Antivirals; also: read-out not given here; nearly all actives have a fitted effect of over 45% in size
Settings: FMDV antiviral cell-based qHTS; series mostly up to 57.9 µM
Potency is read from the fitted curve at half-maximal effect.

Q: For `CS(=O)(=O)N1CCC2(CCN(c3ccncc3)CC2)CC1`, which Potency is on record?
A: inactive

Q: For `CCN1C(=O)C(=Cc2c(C)n(CC(=O)NCC3CCCO3)c3ccccc23)C(=O)N(CC)C1=S` (stereo not given), which Potency is on record?
A: 25.1 µM (active)

Q: Which Potency does the source give for `CCOc1ccccc1N(C)C(=O)c1cc2c(s1)-c1ccccc1OC2` here?
A: inactive

Q: Which Potency does the source give for `Cc1csc2nc(COC(=O)c3ccccc3NC(=O)c3ccccc3Cl)cc(=O)n12` here?
A: inactive

Q: Which Potency does the source give for `CC(C)c1nccn1S(=O)(=O)c1cc([N+](=O)[O-])ccc1Cl` here?
A: inactive

Q: For `O=C(CSc1c2c(nc3ccc(Cl)cc13)CCCC2)NCc1ccco1`, which Potency is on record?
A: 25.1 µM (active)

Q: For `Cc1ccc(C(=O)N/C(=C\c2ccco2)C(=O)NC2CCS(=O)(=O)C2)cc1` (stereo not given), which Potency is on record?
A: inactive

Q: For `COc1cccc(-c2ccc(SCC(=O)N3CCN(c4ccccc4)CC3)nn2)c1`, which Potency is on record?
A: 12.6 µM (active)

Q: With `CCOc1ccc(N(CC)C(=O)c2noc3c2COc2ccc(C)cc2-3)cc1` as the molecule, how does the Potency read?
A: inactive

Q: For `CC(C)CC(NS(=O)(=O)c1ccc2c(c1)oc(=O)n2C)C(=O)NCc1ccccc1Cl` (stereo not given), which Potency is on record?
A: inactive

Q: With `O=c1c(CCc2ccccc2)nc2cnc(N3CCNCC3)nc2n1Cc1cccs1` as the molecule, how does the Potency read?
A: inactive

Q: Which Potency does the source give for `CCCCC(O)(CCCC)C(=O)NN(C(=O)CCl)c1ccccc1` here?
A: 31.6 µM (active)

Q: For `CN1CCN2c3ccccc3Cc3ccccc3[C@@H]2C1`, which Potency is on record?
A: inactive

Q: Which activity change, negative = inhibition does the source give for `CCCCC/C=C\C/C=C\C/C=C\C/C=C\CCCCCC(=O)NCCO` here?
A: -8.95% [at 6.7 µM] (inactive)

Q: Which activity change, negative = inhibition does the source give for `c1ccc2c(c1)[I+]c1ccccc1-2` here?
A: -35.5% [at 97.4 µM] (inactive)

Q: Which Potency does the source give for `Cc1cc(S(=O)(=O)N2CCOCC2)ccc1OCC(=O)N1CCOCC1` here?
A: inactive

Q: Which Potency does the source give for `Cc1ccc(NC(=O)COc2coc(CN3CCc4ccccc4C3)cc2=O)cc1Cl` here?
A: inactive

Q: Which Potency does the source give for `CCc1ccccc1NC(=O)N1CCC2(CC1)Oc1ccccc1C(=O)N2Cc1ccccc1F` here?
A: inactive

Q: Which Potency does the source give for `Cc1cc(C(=O)CCl)c(C)n1CC1COc2ccccc2O1` (stereo not given) here?
A: 12.6 µM (active)

Q: With `CCc1ccc(CNC(=O)C2CCN(c3nnc(C)c4c(C)n(-c5ccc(C)cc5)nc34)CC2)cc1` as the molecule, how does the Potency read?
A: inactive

Q: Which Potency does the source give for `CC(CCC(=O)O)C1CCC2C3C(O)C[C@@H]4CC(O)CC[C@@]4(C)C3CC[C@@]12C` (stereo not given in full) here?
A: inactive

Q: For `Cc1cccc(C(=O)OC(C)C(=O)NC2CCCc3ccccc32)c1O` (stereo not given), which Potency is on record?
A: inactive

Q: With `Cc1ccc(CC(=O)Nc2cccc(C#N)c2)cc1` as the molecule, how does the Potency read?
A: inactive

Q: With `Cc1ccc(S(=O)(=O)NCCC(=O)Nc2cccc(S(N)(=O)=O)c2)cc1C` as the molecule, how does the Potency read?
A: inactive

Q: Which Potency does the source give for `Cc1ccc(S(=O)(=O)n2nc(-c3ccc(Cl)cc3)nc2NCc2ccccc2)cc1` here?
A: inactive

Q: For `CN(C(=O)CN1CCN(c2cc(-c3ccc(OCc4ccccc4)cc3)ncn2)CC1)c1ccccc1`, which Potency is on record?
A: 25.1 µM (active)

Q: With `Cc1ccccc1-c1nc(CS(=O)(=O)CC(=O)Nc2cc(Cl)cc(Cl)c2)c(C)o1` as the molecule, how does the Potency read?
A: inactive

Q: With `CCNCCCNCCCNCCCNCC` as the molecule, how does the Potency read?
A: inactive

Q: For `O=C(CSc1nc2ccc(Nc3nc(N4CCOCC4)nc(N4CCOCC4)n3)cc2s1)NCc1ccco1`, which Potency is on record?
A: inactive

Q: For `COC(=O)c1ccccc1C(=O)NCc1nc(N2CCCC2)c2cccc(C)c2n1`, which Potency is on record?
A: inactive

Q: Which Potency does the source give for `C=CC(=O)c1ccc2ccccc2c1` here?
A: inactive

Q: Which Potency does the source give for `CC(=O)Nc1ccc(NC(=O)CC2CCCC2)cc1` here?
A: inactive

Q: Which Potency does the source give for `CN1C2CC3CC1C(O3)C2O` (stereo not given) here?
A: inactive

Q: For `CC(=O)c1c(C)[nH]c(C(=O)OCC(=O)NCCC(C)C)c1C`, which Potency is on record?
A: inactive

Q: For `Cc1ccnc(SCCn2c(Br)nc3c2c(=O)[nH]c(=O)n3C)n1`, which Potency is on record?
A: inactive

Q: For `CC1(C(=O)NS(=O)(=O)c2ccccc2)CCN1C(=O)C/C=C/c1ccccc1` (stereo not given), which Potency is on record?
A: inactive

Q: Which Potency does the source give for `CC1(C)OC2CC3C4CCC5=CC(=O)CCC5(C)C4(F)C(O)CC3(C)[C@]2(C(=O)CCl)O1` (stereo not given in full) here?
A: inactive

Q: With `COc1ccccc1N1CCN(c2ncnc3onc(-c4cccc(Cl)c4)c23)CC1` as the molecule, how does the Potency read?
A: inactive

Q: For `O=c1n(Cc2cccc(C(F)(F)F)c2)c2ccccc2c2nc(-c3ccccc3)nn12`, which Potency is on record?
A: inactive

Q: With `CC1=C(c2ccc(F)cc2)S(=O)(=O)N=C1N1CCC(C(=O)NCCc2ccccc2C)CC1` as the molecule, how does the Potency read?
A: inactive

Q: For `COc1cc(/C=C/C(=O)N2CCc3ccccc3C2)cc(OC)c1OC`, which Potency is on record?
A: inactive

Q: Which Potency does the source give for `Cc1ccc(-c2ccnc(-n3ncc(C(=O)N(C)Cc4cccc5ncccc45)c3C3CC3)n2)o1` here?
A: inactive

Q: For `CC1(C(=O)O)CCN1C(=O)/C=C/c1ccccc1` (stereo not given), which Potency is on record?
A: inactive

Q: With `Clc1cc(NC2CCCCC2)ncn1` as the molecule, how does the Potency read?
A: inactive

Q: Which Potency does the source give for `CCc1ccc2oc(-c3ccc(C)c(NC(=O)/C=C/c4ccco4)c3)nc2c1` here?
A: inactive

Q: For `O=C(/C=C/Sc1ncn[nH]1)c1ccc(Cl)cc1`, which Potency is on record?
A: 28.2 µM (active)

Q: Which Potency does the source give for `CC(=O)OCC(=O)[C@@]1(O)CCC2C3CCC4=CC(=O)CC[C@@]4(C)[C@]3(F)C(O)C[C@]21C` (stereo not given in full) here?
A: inactive

Q: Which Potency does the source give for `Cc1cccc(-n2c(SCC(N)=O)nc3c(c2=O)C2(CCCCC2)Cc2ccccc2-3)c1` here?
A: 14.1 µM (active)

Q: With `CCOc1ccc(CNC(=O)c2cccc(Nc3nc4ccccc4n4nnnc34)c2)cc1OC` as the molecule, how does the Potency read?
A: 7.08 µM (active)

Q: Which Potency does the source give for `CCc1nccn1S(=O)(=O)c1cccc([N+](=O)[O-])c1` here?
A: inactive

Q: With `Cc1ccc(-n2nc(C)c3c(C)cc(=O)n(CC(=O)Nc4ccc(C(C)C)cc4)c32)cc1` as the molecule, how does the Potency read?
A: inactive

Q: With `COc1ccc(C(CCN(Cc2ccc(OC)c(OC)c2)C(=O)CCl)c2ccccc2)cc1` (stereo not given) as the molecule, how does the Potency read?
A: 31.6 µM (active)

Q: Which Potency does the source give for `CCN(C(=O)Nc1cccc2ccccc12)c1ccccc1` here?
A: inactive

Q: Which Potency does the source give for `CCCc1nc(SCC(=O)Nc2ccccc2OC)c2c(=O)n(C)c(=O)n(C)c2n1` here?
A: 25.1 µM (active)

Q: With `Cc1nc2cnc(Oc3cccc(Cl)c3)nc2n(C2CC2)c1=O` as the molecule, how does the Potency read?
A: inactive

Q: For `COc1ccccc1N1CCN(C2C(=O)c3ccccc3N2C(C)=O)CC1` (stereo not given), which Potency is on record?
A: inactive

Q: With `CCn1cc(CN2CCC(C(=O)Nc3cccc(-c4cccc(Cl)c4)c3)CC2)c(C)n1` as the molecule, how does the Potency read?
A: inactive

Q: For `Cc1ccc(S(=O)(=O)N2CCOCC2)cc1NC(=O)c1ccncc1`, which Potency is on record?
A: inactive

Q: With `CCOc1ccc(N/C=C/C(=O)c2ccccc2)cc1` as the molecule, how does the Potency read?
A: 10 µM (active)

Q: With `Cc1ccc(NC(=O)N2CCC(C(=O)NCc3ccc(F)cc3)CC2)cc1` as the molecule, how does the Potency read?
A: 7.08 µM (active)

Q: Which Potency does the source give for `Cc1nc2cnc(N3CCN(C)CC3)nc2n(CCC#N)c1=O` here?
A: inactive

Q: Which Potency does the source give for `CCS(=O)(=O)N1CCCC(C(=O)NCCCN(C)Cc2ccccc2)C1` (stereo not given) here?
A: inactive

Q: For `CS(=O)(=O)N1CCC[C@@]2(CCN(c3ccncc3)C2)C1`, which Potency is on record?
A: inactive

Q: With `CC1(C)C=CC(=O)[C@]2(C)C1CC(=O)[C@]1(C)C2CC[C@@]2(C)C(c3ccoc3)OC(=O)C3OC321` (stereo not given in full) as the molecule, how does the Potency read?
A: inactive

Q: For `O=C(c1cccc(Cn2cccn2)c1)N1CCOc2c(cc(-c3csc4ccccc34)cc2OC2CCOC2)C1` (stereo not given), which Potency is on record?
A: inactive

Q: For `Cc1ccc(SCC(=O)Nc2ccc3oc(-c4ccccc4F)nc3c2)cc1`, which Potency is on record?
A: inactive

Q: Which Potency does the source give for `COc1ccc(N(Cc2ccc(N(C)C)cc2)C(=O)c2ccc(S(C)(=O)=O)cc2)cc1` here?
A: inactive

Q: Which Potency does the source give for `COc1ccc(CCNc2ncnc3c2cnn3-c2ccc(C)cc2)cc1` here?
A: inactive

Q: With `COc1cc2c(=O)n(C)c3ccccc3c2cc1OC` as the molecule, how does the Potency read?
A: inactive

Q: With `COC1C[C@@H](O[C@@H]2C(C)C(=O)OC(C)C(C)C(O)C(C)C(=O)[C@@]3(CO3)CC(C)C(OC3OC(C)CC(N(C)C)C3O)C2C)OC(C)[C@@H]1O` (stereo not given in full) as the molecule, how does the Potency read?
A: inactive

Q: Which Potency does the source give for `COc1ccc(-c2nn3c(=O)cc(CN4CCN(C(=O)c5ccc(OC)c(OC)c5)CC4)nc3s2)cc1` here?
A: inactive

Q: Which Potency does the source give for `COc1cc(=O)n2c(c1C(=O)NC(C)c1ccco1)CCN(Cc1cc(C)cc(C)c1)CC2` (stereo not given) here?
A: inactive

Q: Which Potency does the source give for `Cc1cc(C(=O)NCC2Cc3cccc(-c4cncnc4)c3O2)c(C)o1` (stereo not given) here?
A: inactive

Q: Which Potency does the source give for `COc1ccccc1NC(=O)c1oc2ccccc2c1NC(=O)COc1ccccc1OC` here?
A: inactive

Q: For `CCC(C)[C@@H](N)C(=O)O` (stereo not given in full), which Potency is on record?
A: inactive

Q: For `CCCCCCCCCCOC(=O)Cn1c(COc2cccc(OC)c2)[n+](C)c2ccccc21`, which Potency is on record?
A: 28.2 µM (active)

Q: For `CCCCN1C(=O)c2ccc(C(=O)Nc3ccc(S(=O)(=O)N(C)C)cc3)cc2C1=O`, which Potency is on record?
A: 20 µM (active)

Q: For `OC[C@@H]1CN(Cc2ccc(-c3ccccc3)cc2)C[C@H](n2cnc3c(NC4CCCC4)ncnc32)O1`, which Potency is on record?
A: 15.8 µM (active)

Q: For `CC1Cc2cc(S(=O)(=O)CCC(=O)NCc3ccc(Cl)cc3)ccc2N1C(=O)C1CC1` (stereo not given), which Potency is on record?
A: inactive

Q: With `CC1O[C@@H](Oc2c(-c3ccc(O)c(O)c3)oc3cc(O)cc(O)c3c2=O)C(O)C(O)C1O` (stereo not given in full) as the molecule, how does the Potency read?
A: inactive

Q: With `COc1ccccc1CCn1c(=O)c(-c2cn(C)c3ccccc23)nc2cncnc21` as the molecule, how does the Potency read?
A: inactive

Q: For `COc1cccc(Cn2c(=O)c(-c3cc(F)cc(F)c3)nc3cnc(OC)nc32)c1`, which Potency is on record?
A: inactive

Q: Which Potency does the source give for `O=C(CSc1nc(=O)n(Cc2cccnc2)c2c1CCC2)Nc1ccc(F)cc1F` here?
A: inactive

Q: Which Potency does the source give for `c1ccc(CN2CC[C@@]3(CCCNC3)C2)cc1` here?
A: inactive

Q: For `O=C(NC(=S)NC1CCSC1=O)c1ccccc1F` (stereo not given), which Potency is on record?
A: inactive

Q: Which Potency does the source give for `O=C(O)C(O)[C@@](O)(Cc1ccc(O)cc1)C(=O)O` (stereo not given in full) here?
A: inactive

Q: Which Potency does the source give for `Cc1ccc(Cl)c(OCC(=O)N(C)CC(=O)Nc2ccc(N3CCOCC3)cc2)c1` here?
A: inactive

Q: With `Nc1nc2nc(Cl)[nH]c2c(=O)[nH]1` as the molecule, how does the Potency read?
A: inactive

Q: Which Potency does the source give for `Fc1ccc(OCc2nn3c(Cn4nnc5ccccc54)nnc3s2)cc1` here?
A: inactive

Q: Which Potency does the source give for `CSc1nc(Nc2ccc(F)cc2)cc(-c2ccccc2)n1` here?
A: inactive

Q: For `Cc1cccc(N2CCN(C(=O)c3oc(=O)c4ccccc4c3-c3ccccc3)CC2)c1C`, which Potency is on record?
A: inactive

Q: With `COc1cc(=O)n2c(c1C(=O)N(C)Cc1nccs1)CCN(Cc1ccc(Cl)cc1)CC2` as the molecule, how does the Potency read?
A: inactive

Q: Which Potency does the source give for `O=C(O)CC(SCC(=O)Nc1ccc(Br)cc1)C(=O)O` (stereo not given) here?
A: inactive

Q: For `COc1ccc(C(=O)N2CCC3(CCCN(C(c4ccccc4)c4ccccc4)C3)CC2)cc1`, which Potency is on record?
A: inactive

Q: With `CC(=O)OC1CCC2(O)CC1(C)CCC1C2CC1(C)C` (stereo not given) as the molecule, how does the Potency read?
A: inactive
